According to article PMC5540273 (PLoS ONE, 2017):

Each molecule was assayed on p38-delta. Details: concentration: 1 μM, replicates: in singlicate; n = 1.
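Note: KINOMEscan kinase panel screen.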

| SMILES | %Inh [%] |
| --- | --- |
| Nc1n[nH]c2cnc(-c3ccccc3)cc12 [SB-642124] | 28 |
| CN(c1ccc(NC(=O)Nc2cc(C(F)(F)F)ccc2F)cc1)c1ccnc(Nc2ccc(S(N)(=O)=O)cc2)n1 [GW809893] | 91.7 |
| CC(C)c1nc(-c2cccc(NS(=O)(=O)c3c(F)cccc3F)c2F)c(-c2ccnc(Nc3ccc(N4CCOCC4)nc3)n2)s1 [GSK2008607] | 0 |
| O=C(Nc1cccc(-c2nn3ncccc3c2-c2ccnc(Nc3ccccc3)n2)c1)c1c(F)cccc1F [GSK198271] | 77 |
| O=C(Nc1ccccc1F)NC1CCN(c2ccnc(Nc3ccc(F)cc3)n2)CC1 [GSK1379800] | 45 |
| Cl.c1ccc(-c2ccc3c(Nc4ccc5[nH]ccc5c4)ccnc3c2)nc1 [GW440138] | 41 |
| COc1ccc(CNC(=O)NC2CCN(c3ccnc(Nc4ccc(F)cc4)n3)CC2)cc1 [GSK1379788] | 29 |
| CN(C)Cc1ccc(-c2ccc3c(Nc4ccc(Oc5ccccn5)cc4)ccnc3c2)o1 [GW567148] | 38 |
| CNC(=O)c1ccccc1Nc1nc(Nc2ccc(N3CCOCC3)cc2)ncc1Cl.Cl [GSK1576028] | 0 |
| CCS(=O)(=O)c1ccc(OC)c(Nc2nccc(-c3c(-c4cccc(NC(=O)c5c(F)cccc5F)c4)nn4ncccc34)n2)c1 [GSK326180] | 47 |
| c1ccc(Oc2ccc(Nc3ccnc4cc(-c5ccc(CNCCN6CCOCC6)o5)ccc34)cc2)nc1 [GW567145] | 0 |
| Cc1ccc(C)c(NC(=O)NC2CCN(c3ccnc(Nc4ccc(F)cc4)n3)C2)c1 (stereo not shown) [GSK1379720] | 45 |
| CCn1c(-c2nonc2N)nc2c(C#CC(C)(C)O)ncc(OCCCCN)c21.O=C(O)C(F)(F)F.O=C(O)C(F)(F)F [GSK507274] | 27 |
| COc1cc2c(cc1OCCN1CCNCC1)ncc1c3ccc(C#N)cc3[nH]c21 | 0 |
| COc1cccc(C(=O)Nc2cccc(Oc3ccc4nc(NC(=O)C5CC5)cn4n3)c2)c1 | 32 |
| FC(F)(F)c1ccc(/C=C/c2cncnc2Nc2ccc3[nH]c(Cc4ccccc4)nc3c2)cc1 [GW709199] | 0 |
| Cc1cccc(Nc2nc(N[C@H]3CCNC3)ncc2C(N)=O)c1.Cl [GSK2197149] | 19 |
| NCCCC(NC(=O)c1cc(Br)c(-c2ccnc3[nH]ccc23)s1)c1ccccc1.O=C(O)C(F)(F)F.O=C(O)C(F)(F)F (stereo not shown) [GSK1287544] | 0 |
| CC(C)(C)c1ccc2nccc(Nc3cccc(O)c3)c2c1 [GW856795] | 12 |

| SMILES | %Inh [%] |
| --- | --- |
| c1ccc(-c2n[nH]cc2Nc2ccnc3ccccc23)nc1 [GW694077] | 0 |
| COc1cccc(NC(=O)NC2CCN(c3ccnc(Nc4cc(OC)c(OC)c(OC)c4)n3)C2)c1 (stereo not shown) [GSK1379763] | 8 |
| COC(=O)Nc1nc2ccc(Oc3ccc(NC(=O)Nc4cc(C(F)(F)F)ccc4F)cc3)cc2n1C.Cl [GW692089] | 0 |
| COc1cccc(C2=C(Nc3ccc(Cl)c(C(=O)O)c3)C(=O)NC2=O)c1 [SB-390769] | 45 |
| COc1cc(Nc2nccc(-c3c(-c4cccc(NC(=O)c5c(F)cccc5F)c4)nn4ccccc34)n2)cc(OC)c1OC [GSK323521] | 43 |
| Cn1cc(-c2[nH]c3cc(NC(=O)[C@H](N)C4CCCCC4)cc4c3c2C=NNC4=O)cn1 | 0 |
| Nc1ncc(-c2cccnc2)c2scc(-c3ccc4c(c3)CCN4C(=O)Cc3ccccc3)c12 [GSK683281] | 71 |
| CCCCc1nn2ncccc2c1-c1ccnc(Nc2ccc(N3CCN(C)CC3)cc2)n1 [GW684941] | 21 |
| O=C(Nc1n[nH]c2cc(-c3ccoc3)ccc12)C1CC1 [SB-738481] | 0 |
| Cl.c1ccc(-c2ccc3c(Nc4ccc5[nH]ncc5c4)ccnc3c2)nc1 [GW440137] | 38 |
| Cn1cc(-c2ccc3c(c2)CCN3C(=O)Cc2cccc(Cl)c2)c2c(N)ncnc21 [GSK2606590] | 57 |
| COc1cccc(-c2ccc3c(NC(=O)C4CC4)n[nH]c3n2)c1 [SB-710903] | 40 |
| Nc1ncc(-c2ccc3nccc(-c4ccncc4)c3c2)cc1S(=O)(=O)N1CCOCC1 [GSK1627798] | 0 |
| COc1cc(Nc2nccc(N3CCC(NC(=O)Nc4cccc(C(C)=O)c4)C3)n2)cc(OC)c1OC (stereo not shown) [GSK1379753] | 41 |
| COCCOCCOc1cc2ncc3c4ccc(C#N)cc4[nH]c3c2cc1OC | 0 |
| COc1ccc(Nc2nccc(NCCNC(=O)c3cc4ccccc4s3)n2)cc1 [GSK1379896] | 11 |
| COC(=O)Nc1nc2cc(Oc3ccc(NC(=O)Nc4cc(C(F)(F)F)ccc4F)cn3)ccc2[nH]1.Cl.Cl [GW681170] | 75 |
| O=C(Nc1n[nH]c2nc(-c3ccc(O)cc3)ccc12)C1CC1 [SB-710363] | 0 |
